# From publication PMC7862700, “An all-to-all approach to the identification of sequence-specific readers for epigenetic DNA modifications on cytosine”
# What was measured:
# Experiment in all cases: DAPPL (digital affinity profiling via proximity ligation, sequencing); 10 mM Tris-HCl pH 7.5, 50 mM NaCl, 1 mM DTT, 4% glycerol, room temperature, 30 min; GST-TFs on glutathione beads, 16-mer random dsDNA library, 0.1% formaldehyde crosslink after washing; high values mean tight binding
# Conditions in all cases: protein: recombinant; tags: N-terminal GST; dsDNA, one strand shown
# FLI1 = target: T1, FLI1 (Homo sapiens, UniProt Q01543 1-452)
# T1 sequence: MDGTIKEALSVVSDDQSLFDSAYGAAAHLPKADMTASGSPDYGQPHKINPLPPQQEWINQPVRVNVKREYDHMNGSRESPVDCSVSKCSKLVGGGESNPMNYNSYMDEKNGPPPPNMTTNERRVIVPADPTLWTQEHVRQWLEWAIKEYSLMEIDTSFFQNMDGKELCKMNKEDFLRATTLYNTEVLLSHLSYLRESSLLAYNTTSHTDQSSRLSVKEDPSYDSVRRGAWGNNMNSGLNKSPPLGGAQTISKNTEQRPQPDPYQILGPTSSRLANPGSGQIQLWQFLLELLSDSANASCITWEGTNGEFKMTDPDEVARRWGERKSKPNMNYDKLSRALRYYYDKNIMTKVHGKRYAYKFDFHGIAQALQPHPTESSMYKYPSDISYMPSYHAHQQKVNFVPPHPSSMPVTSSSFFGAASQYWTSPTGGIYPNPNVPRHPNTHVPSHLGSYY
# Procedure, shortened: (§1)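 Each value of binding signal is a hexamer's read frequency for a factor divided by the same hexamer's frequency in the tag-only sample. Barcoded, bead-captured GST fusions of human transcription factors made in yeast were pooled with that sample and incubated with 200 nmole of a random double-stranded 16-mer DNA library in Tris/NaCl/DTT/glycerol buffer at room temperature for 30 min. Washing, 0.1% formaldehyde crosslinking, proximity ligation, PCR and Illumina NextSeq500 sequencing followed.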
# ELK1 = target: T2, ELK1 (Homo sapiens, UniProt P19419 1-428)
# T2 sequence: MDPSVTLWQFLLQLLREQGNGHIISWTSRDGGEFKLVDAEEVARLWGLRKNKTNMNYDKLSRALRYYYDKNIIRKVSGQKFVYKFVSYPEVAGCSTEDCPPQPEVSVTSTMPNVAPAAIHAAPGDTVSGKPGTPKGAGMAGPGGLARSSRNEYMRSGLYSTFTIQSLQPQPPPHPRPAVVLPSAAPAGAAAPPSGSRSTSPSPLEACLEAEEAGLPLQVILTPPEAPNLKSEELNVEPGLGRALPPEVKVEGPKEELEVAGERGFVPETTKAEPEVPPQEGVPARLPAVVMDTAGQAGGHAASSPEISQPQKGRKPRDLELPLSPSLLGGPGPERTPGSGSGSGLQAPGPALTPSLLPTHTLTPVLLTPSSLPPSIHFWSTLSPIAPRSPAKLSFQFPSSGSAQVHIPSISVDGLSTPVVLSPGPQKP
# Procedure, shortened: as §1
# GABPA = target: T3, GABPA (Homo sapiens, UniProt Q06546 1-454)
# T3 sequence: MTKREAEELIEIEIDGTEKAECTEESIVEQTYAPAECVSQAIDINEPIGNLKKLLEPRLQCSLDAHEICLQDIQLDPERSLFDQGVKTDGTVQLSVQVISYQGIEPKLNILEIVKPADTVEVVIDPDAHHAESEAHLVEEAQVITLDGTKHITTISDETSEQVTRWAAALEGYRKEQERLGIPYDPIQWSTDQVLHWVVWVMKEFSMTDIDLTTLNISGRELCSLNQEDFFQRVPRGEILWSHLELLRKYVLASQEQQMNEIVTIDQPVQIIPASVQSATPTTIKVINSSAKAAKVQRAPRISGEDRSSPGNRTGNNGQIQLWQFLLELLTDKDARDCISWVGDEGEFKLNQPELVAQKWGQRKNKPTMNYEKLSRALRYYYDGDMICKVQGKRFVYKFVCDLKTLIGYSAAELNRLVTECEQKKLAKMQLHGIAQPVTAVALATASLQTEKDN
# Procedure, shortened: as §1
# ERG = target: T4, ERG (Homo sapiens, UniProt P11308 1-479)
# T4 sequence: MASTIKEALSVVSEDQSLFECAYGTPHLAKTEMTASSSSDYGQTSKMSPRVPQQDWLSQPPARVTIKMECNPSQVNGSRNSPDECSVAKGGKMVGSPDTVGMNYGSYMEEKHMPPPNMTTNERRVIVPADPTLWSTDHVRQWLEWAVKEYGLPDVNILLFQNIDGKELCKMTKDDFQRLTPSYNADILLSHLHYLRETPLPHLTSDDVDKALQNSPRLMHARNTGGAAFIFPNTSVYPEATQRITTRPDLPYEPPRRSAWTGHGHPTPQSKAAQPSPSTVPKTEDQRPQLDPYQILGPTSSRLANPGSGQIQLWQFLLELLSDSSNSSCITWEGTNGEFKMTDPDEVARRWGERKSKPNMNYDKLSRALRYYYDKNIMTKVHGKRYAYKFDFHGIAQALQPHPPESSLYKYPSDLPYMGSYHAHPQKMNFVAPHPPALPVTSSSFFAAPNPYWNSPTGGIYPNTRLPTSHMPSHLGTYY
# Procedure, shortened: as §1
# ELF1 = ELF1 (Homo sapiens, UniProt P32519 1-619)
# ELF1, sequence (P32519 whole entry): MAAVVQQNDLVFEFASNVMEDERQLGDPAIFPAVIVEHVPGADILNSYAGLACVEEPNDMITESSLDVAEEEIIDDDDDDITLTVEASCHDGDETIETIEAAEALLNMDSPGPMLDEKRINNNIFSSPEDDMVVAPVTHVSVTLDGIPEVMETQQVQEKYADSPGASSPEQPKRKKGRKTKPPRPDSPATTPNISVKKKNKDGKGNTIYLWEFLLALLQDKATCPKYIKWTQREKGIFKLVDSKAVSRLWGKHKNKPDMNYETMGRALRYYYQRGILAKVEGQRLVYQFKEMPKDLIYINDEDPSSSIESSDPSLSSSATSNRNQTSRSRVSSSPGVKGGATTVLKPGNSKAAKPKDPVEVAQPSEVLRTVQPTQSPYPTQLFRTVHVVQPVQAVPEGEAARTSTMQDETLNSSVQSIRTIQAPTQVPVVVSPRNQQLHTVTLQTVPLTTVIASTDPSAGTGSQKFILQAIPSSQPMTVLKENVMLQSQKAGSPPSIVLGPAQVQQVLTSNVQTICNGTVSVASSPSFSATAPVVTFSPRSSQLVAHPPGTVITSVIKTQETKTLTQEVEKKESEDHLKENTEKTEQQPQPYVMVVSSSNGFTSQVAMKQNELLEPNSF
# Procedure, shortened: as §1
# EHF = target: T5, EHF (Homo sapiens, UniProt Q9NZC4 1-300)
# T5 sequence: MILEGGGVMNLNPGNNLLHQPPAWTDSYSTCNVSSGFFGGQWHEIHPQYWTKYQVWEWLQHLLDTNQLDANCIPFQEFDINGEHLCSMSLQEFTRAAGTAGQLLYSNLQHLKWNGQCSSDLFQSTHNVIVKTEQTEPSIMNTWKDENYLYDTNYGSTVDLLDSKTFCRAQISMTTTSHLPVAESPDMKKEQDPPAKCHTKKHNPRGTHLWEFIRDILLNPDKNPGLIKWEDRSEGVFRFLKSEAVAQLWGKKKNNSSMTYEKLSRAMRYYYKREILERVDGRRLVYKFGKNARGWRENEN
# Procedure, shortened: as §1
# SPI1 [1] = target: SPI1 (Homo sapiens, UniProt P17947 1-270)
# Procedure, shortened: as §1
# SPIB = SPIB (Homo sapiens, UniProt Q01892 1-262)
# SPIB, sequence (Q01892 whole entry): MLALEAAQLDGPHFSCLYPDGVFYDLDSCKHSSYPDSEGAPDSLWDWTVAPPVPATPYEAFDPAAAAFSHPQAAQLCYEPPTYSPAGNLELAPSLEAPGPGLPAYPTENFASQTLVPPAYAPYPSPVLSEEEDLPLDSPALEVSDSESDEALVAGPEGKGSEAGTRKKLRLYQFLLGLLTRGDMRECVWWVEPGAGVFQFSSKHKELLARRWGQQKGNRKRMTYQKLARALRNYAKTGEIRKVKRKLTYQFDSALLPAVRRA
# Procedure, shortened: as §1
# ELK3 = target: T6, ELK3 (Homo sapiens, UniProt P41970 1-407)
# T6 sequence: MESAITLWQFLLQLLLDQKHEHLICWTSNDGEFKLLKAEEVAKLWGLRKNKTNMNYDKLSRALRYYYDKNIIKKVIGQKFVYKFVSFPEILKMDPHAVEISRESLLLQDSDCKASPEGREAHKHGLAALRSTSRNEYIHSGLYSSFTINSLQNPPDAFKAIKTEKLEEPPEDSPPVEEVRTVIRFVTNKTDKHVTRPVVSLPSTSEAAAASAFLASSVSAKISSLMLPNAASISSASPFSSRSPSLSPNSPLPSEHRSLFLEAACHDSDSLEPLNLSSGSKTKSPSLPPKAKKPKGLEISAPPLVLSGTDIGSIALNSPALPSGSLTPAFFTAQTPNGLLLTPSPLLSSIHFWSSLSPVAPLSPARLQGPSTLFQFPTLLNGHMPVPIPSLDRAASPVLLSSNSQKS
# Procedure, shortened: as §1
# SPI1 [2] = target: SPI1 (Homo sapiens, UniProt P17947 1-270); remark: listed apart in the source
# Procedure, shortened: as §1
Sequence,binding signal (FLI1),binding signal (ELK1),binding signal (GABPA),binding signal (ERG),binding signal (ELF1),binding signal (EHF),binding signal (SPI1 [1]),binding signal (SPIB),binding signal (ELK3),binding signal (SPI1 [2])
ACTTCC,"7.89 fold enrichment (6-mer frequency, TF over GST control)","8.92 fold enrichment (6-mer frequency, TF over GST control)","7.33 fold enrichment (6-mer frequency, TF over GST control)","10 fold enrichment (6-mer frequency, TF over GST control)","7.99 fold enrichment (6-mer frequency, TF over GST control)","8.81 fold enrichment (6-mer frequency, TF over GST control)","12.7 fold enrichment (6-mer frequency, TF over GST control)","8.52 fold enrichment (6-mer frequency, TF over GST control)","9.72 fold enrichment (6-mer frequency, TF over GST control)",–
ACCCTT,"1.3 fold enrichment (6-mer frequency, TF over GST control)","1.23 fold enrichment (6-mer frequency, TF over GST control)","1.23 fold enrichment (6-mer frequency, TF over GST control)","1.19 fold enrichment (6-mer frequency, TF over GST control)","1.16 fold enrichment (6-mer frequency, TF over GST control)","1.18 fold enrichment (6-mer frequency, TF over GST control)",–,"1.19 fold enrichment (6-mer frequency, TF over GST control)","1.2 fold enrichment (6-mer frequency, TF over GST control)","1.21 fold enrichment (6-mer frequency, TF over GST control)"
ATTACA,"1.14 fold enrichment (6-mer frequency, TF over GST control)","1.13 fold enrichment (6-mer frequency, TF over GST control)","1.06 fold enrichment (6-mer frequency, TF over GST control)","1.12 fold enrichment (6-mer frequency, TF over GST control)","1.1 fold enrichment (6-mer frequency, TF over GST control)","1.12 fold enrichment (6-mer frequency, TF over GST control)",–,"1.15 fold enrichment (6-mer frequency, TF over GST control)","1.11 fold enrichment (6-mer frequency, TF over GST control)","1.08 fold enrichment (6-mer frequency, TF over GST control)"
ATTATT,"1.14 fold enrichment (6-mer frequency, TF over GST control)","1.17 fold enrichment (6-mer frequency, TF over GST control)","1.1 fold enrichment (6-mer frequency, TF over GST control)","1.17 fold enrichment (6-mer frequency, TF over GST control)","1.13 fold enrichment (6-mer frequency, TF over GST control)","1.16 fold enrichment (6-mer frequency, TF over GST control)",–,"1.12 fold enrichment (6-mer frequency, TF over GST control)","1.14 fold enrichment (6-mer frequency, TF over GST control)","1.02 fold enrichment (6-mer frequency, TF over GST control)"
